Hit rate of the full screen: of about 320,000 compounds, about 2,100 (0.66%) were called active. Another 53% or so got no clear call; they are omitted. Calls follow the shape of the dose curve; as a rule, active = well fitted inhibition curve with a large enough effect in the signal ratio, with a control signal flat (not every such curve was filed as active); inconclusive = small, poorly fitted or top-dose-only effect, or effect the other way, or a change in a side signal; inactive = flat fitted curve, though single readings scatter; the % refers to the signal ratio. What follows is part of a selection rich in actives, with near analogues and random picks from the rest.

Results on 59 compounds are retold here after PubChem BioAssay AID2685 (National Center for Advancing Translational Sciences (NCATS), 2010).
Potency is read from the fitted curve at half-maximal effect.

This experiment can be described thus: qHTS Assay for Lipid Storage Modulators in Drosophila S3 Cells.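 As to cell number change: cells counted by Cell Tracker Red CMTPX staining in the red channel.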 As to lipid storage change, negative = inhibition: % is scaled to controls: 0 for no effect and ±100 for the full control effect. The settings on record: BODIPY lipid droplet fluorescence, 18-24 h, cells fed with added oleic acid; cell number change: measured here: cell count max response; series mostly up to 46.1 µM; lipid storage change, negative = inhibition: at the top concentration. In outline: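 Drosophila S3 cells loaded with oleic acid (400 uM, as added) and compounds at several concentrations; lipid droplets imaged by 488-nm laser-scanning cytometry, 500–530 nm intensity and object ratio to cell channel. Percent activity normalized to 20 uM Triacsin C.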
(In general: qHTS replaces the single test concentration by a dilution series.)
On to `COc1cc(Cl)c(S(=O)(=O)NCCCn2ccnc2)cc1Cl`, for which the call was inactive and the cell number change was 29%.
In the case of `NS(=O)(=O)c1ccc(CCNC(=O)c2ccc3c(c2)OCCO3)cc1`, the “lipid storage change, negative = inhibition” value was -3.84% (inactive) and the cell number change was determined as 12.5%.
For `COc1ccc2nc(SCc3ccccc3C)nc(C)c2c1`, in that order: -4.04% (inactive) and -12.5%.
With `CCc1cc(=O)oc2cc(C)cc(OCC(=O)NCCCn3ccnc3)c12`, the “lipid storage change, negative = inhibition” value was 10.1% (inactive) and the cell number change came out at 8.87%.
On to `CCc1ccc(-n2c(C)cc(/C=N/NC(=O)OC)c2C)cc1`, for which the result was inactive and the cell number change came out at -6.79%.
Take `O=[N+]([O-])c1cc(C(F)(F)F)ccc1NCCCCNS(=O)(=O)c1ccc(Cl)cc1`: the Potency was 25.9 µM (active) and the cell number change turned out to be -16.8%.
Consider `COc1cc(CNC2CCCCCCC2)cc(Cl)c1OCC(N)=O`, for which the “lipid storage change, negative = inhibition” value was -14.6% (inactive) and the cell number change is 6.3%.
`COc1ccc(/C=N/NC2=NCCCCC2)cc1`: the outcome was inactive.
Turning to `COc1ccc(NS(=O)(=O)c2ccc3oc(=S)[nH]c3c2)cc1`, the “lipid storage change, negative = inhibition” value is -21.1% (inactive) and the cell number change amounted to 5.85%.
For `CC(=O)N(C)c1ccc(NC(=O)c2ccco2)cc1`, in that order: -5.89% (inactive) and -3.91%.
Turning to `COc1ccc(C(=O)CN2CCN(c3ccc(Cl)cc3)CC2)cc1OC`, the “lipid storage change, negative = inhibition” value is -17.5% (inactive) and the cell number change is 16.9%.
Turning to `COc1ccc(Cl)cc1NS(=O)(=O)c1cccc(C(=O)NCC2(N(C)C)CCCCC2)c1`, the Potency was 32.6 µM (active) and the cell number change is -25.5%.
In the case of `Cc1ccc(C)n1NC(=O)c1ccc(Cl)cc1Cl`, the result was inactive and the cell number change is 0.742%.
Consider `Cc1[nH]n(C)c(=O)c1[N+](=O)[O-]`, for which the “lipid storage change, negative = inhibition” value was 17.8% (inactive) and the cell number change was 4.99%.
For `Cc1cc(C)n2nc(C(=O)OCC(=O)NNC(=O)c3ccc(Cl)cc3)nc2n1`, in that order: -21.1% (inactive) and -14.4%.
Take `Cn1c(=O)[nH]c(=O)c2c1nc(Br)n2C/C=N/NC(N)=S`: the “lipid storage change, negative = inhibition” value is -24.6% (inactive) and the cell number change is -9.55%.
With `O=C(O)CN(c1ccccc1)C1SC(=O)NC1=O` (stereo not given), the Potency was 7.31 µM (active) and the cell number change is -8.43%.
In the case of `Cc1cccc(NC(=S)NCCc2ccc(S(N)(=O)=O)cc2)c1C`, the compound was called inactive and the cell number change is -9.26%.
As to `C=CCn1c(SC(C)CC)nc(O)cc1=O` (stereo not given), the compound was called inactive.
For the compound `CC1(C)CC(=O)C=C(NCCc2ccc(S(N)(=O)=O)cc2)C1`, the Potency was 29.1 µM (active) and the cell number change was 7.43%.
Regarding `C[C@@H]1CC[C@H](O)/C=C/C(=O)O[C@H](C)CC[C@H](O)/C=C/C(=O)O1`, the Potency was 5.8 µM (active) and the cell number change is -1.52%.
In the case of `COc1ccc(/C=N\NC(=O)COc2ccc(Cl)cc2Cl)c(C(=O)O)c1OC`, the “lipid storage change, negative = inhibition” value is 3.57% (inactive) and the cell number change is 11.7%.
Turning to `COc1cc(/C=C2\SC(=S)N(CCC(=O)Nc3cccc(O)c3)C2=O)cc(OC)c1OC`, the Potency is 3.66 µM (active) and the cell number change is 10.2%.
`COC(=O)C1(C)NC(c2ccc(O)cc2)C2C(=O)N(c3ccc(C)cc3)C(=O)C21` (stereo not given): the “lipid storage change, negative = inhibition” value is -17% (inactive) and the cell number change is -4.99%.
Regarding `O=C(NCc1ccco1)/C(=C/c1cccc(C(F)(F)F)c1)c1nc2ccccc2[nH]1`, the “lipid storage change, negative = inhibition” value was 2.93% (inactive) and the cell number change is -4.5%.
Consider `O=S(=O)(NCc1ccccn1)C(F)(F)F`, for which the “lipid storage change, negative = inhibition” value is -17.1% (inactive) and the cell number change was 15.5%.
Consider `O=C(NNC(=O)c1ccccc1F)c1ccc(Cl)c(S(=O)(=O)N2CCOCC2)c1`, for which the “lipid storage change, negative = inhibition” value is 0.713% (inactive) and the cell number change was 4.79%.
With `CC(=O)Nc1ccc(NC(=S)NC(=O)/C=C/c2ccco2)cc1`, the Potency is 4.61 µM (active) and the cell number change was -27.7%.
With `COc1nc(C#N)nc(N(C)C)n1`, the “lipid storage change, negative = inhibition” value is -8.69% (inactive) and the cell number change was -4.25%.
Take `COc1ccc(CCNS(=O)(=O)c2ccc(Cl)cc2)cc1OC`: the Potency was 1.64 µM (active) and the cell number change was -15.3%.
Consider `CCc1ncc(CN2CCCC(C(=O)Nc3cccc(-c4cccc(C)c4)c3)C2)cn1` (stereo not given), for which the “lipid storage change, negative = inhibition” value was 11.6% (inactive) and the cell number change turned out to be 8.11%.
`CCOc1ccc(NC(=O)CCC(=O)n2nc(C)cc2C)cc1`: the result was inactive and the cell number change is 1.15%.
For `COc1ccc(-c2csc3ncn(-c4cccc(C)c4)c(=O)c23)cc1OC`, the “lipid storage change, negative = inhibition” value is 9.43% (inactive) and the cell number change amounted to 14.7%.
For `c1ccc(Cc2cc[n+](Cc3ccccn3)cc2)cc1`, in that order: 4.93% (inactive) and 3.79%.
Turning to `Cc1onc(-c2ccccc2Cl)c1C(=O)NCc1ccc(N2CCCC2=O)cc1`, the “lipid storage change, negative = inhibition” value is 4.57% (inactive) and the cell number change is -1.75%.
As for `CC(Oc1ccc(Br)cc1)C(=O)Nc1ccc(N2CCOCC2)cc1N1CCOCC1` (stereo not given), the compound was called inactive and the cell number change is -0.694%.
Take `Cc1[nH]n(-c2ccc(Cl)cc2)c(=O)c1N=Nc1cccnc1`: the “lipid storage change, negative = inhibition” value was 2.79% (inactive) and the cell number change was 8.32%.
For `COc1ccc(-c2cc(C(=O)Nc3nc4ccccc4s3)c3ccccc3n2)cc1OC`, in that order: 24.3% (inactive) and 2.3%.
As for `Cc1ccc2ncnc(Nc3ccccc3)c2c1`, the compound was called inactive and the cell number change stood at -8.5%.
For `O=C(NC(Cc1ccccc1)C(=O)O)/C(=C/c1ccc(Cl)cc1)NC(=O)c1ccccc1` (stereo not given), the outcome was inactive and the cell number change came out at 1.96%.
As to `CCOC(=O)C(=NCCCN(C)C)NNc1ccc(Br)cc1`, the “lipid storage change, negative = inhibition” value was 10.6% (inactive) and the cell number change is 23.2%.
For `CCCN1C(=O)S/C(=C\c2ccc(N3CCOCC3)cc2C)C1=O`, in that order: -5.29% (inactive) and -13.4%.
For `CC(C)Oc1ccc(C(=O)Nc2c3c(nn2C(C)(C)C)CS(=O)(=O)C3)cc1`, the “lipid storage change, negative = inhibition” value was -14.1% (inactive).
Take `COc1ccc(S(=O)(=O)N2CCC(C(=O)NCCc3ccccc3)CC2)cc1`: the “lipid storage change, negative = inhibition” value was 4.73% (inactive) and the cell number change was 20.5%.
For `CCOc1ccccc1NC(=O)C(c1ccccc1)N1CCN(C(=O)c2ccco2)CC1` (stereo not given), in that order: 9.01% (inactive) and -20.1%.
With `C=C(C)Cn1c(CCNC(=O)c2ccco2)nc2ccccc21`, the Potency was 0.517 µM (active) and the cell number change was 15.2%.
With `CC(=O)N[C@H](C(=O)N[C@@H](C)C(=O)N[C@H](C#N)CC(=O)O)C(C)C`, the “lipid storage change, negative = inhibition” value is 11.1% (inactive) and the cell number change was 8.31%.
For `CC(=O)c1sc2nsc(SCCN3CCCC3)c2c1N`, in that order: -4.12% (inactive) and 7.13%.
On to `CCOC(=O)C1(CC2CC2)CCN(C(=O)c2cccnc2C)CC1`, for which the “lipid storage change, negative = inhibition” value was 6.98% (inactive) and the cell number change was 26%.
As to `COc1ccc(Cl)cc1NC(=O)Nc1ccccc1C(N)=O`, the outcome was inactive and the cell number change was 14.7%.
Regarding `CC(C)=C1C2CCC1C(C(=O)NCc1ccccc1)C2C(=O)O` (stereo not given), the Potency was 25.9 µM (active) and the cell number change came out at -4.67%.
Take `COc1cc2c(cc1OC)C(c1ccc3c(c1)OCO3)C1=C(CC(C)(C)CC1=O)N2` (stereo not given): the “lipid storage change, negative = inhibition” value was -20.1% (inactive) and the cell number change was -17.2%.
On to `NC(=O)CC(NC(=O)Cc1ccc(Br)cc1)c1ccc(NCCc2ccc(Cl)cc2)c([N+](=O)[O-])c1` (stereo not given), for which the “lipid storage change, negative = inhibition” value is 0.303% (inactive) and the cell number change is -9.69%.
For `C[C@H](NC(=O)CCn1nnc2ccccc2c1=O)C(=O)O`, in that order: 9.98% (inactive) and -17.6%.
`O=C(N/N=C/c1cccc2ccccc12)c1cccc(F)c1`: the Potency was 11.2 µM (active) and the cell number change was -0.111%.
For the compound `CCN(CC)S(=O)(=O)c1ccc(/C=C/C(=O)OCC(=O)Nc2cccc3ccccc23)cc1`, the compound was called inactive and the cell number change was 15.5%.
In the case of `O=C1CCCC(O)=C1N=Nc1c(Cl)cc(Cl)cc1Cl`, the “lipid storage change, negative = inhibition” value is 17.9% (inactive) and the cell number change is 2.67%.
Regarding `Cc1ccc(Cn2nnnc2CN2CCC(O)(c3cccnc3)CC2)cc1`, the “lipid storage change, negative = inhibition” value is 14.9% (inactive) and the cell number change came to 1.82%.
Regarding `Cc1ccc(NC(=S)NC(CO)C(O)c2ccc([N+](=O)[O-])cc2)cc1` (stereo not given), the “lipid storage change, negative = inhibition” value is -5% (inactive) and the cell number change was -1.73%.
